Molecules are shown by their SMILES. Out of some 52,000 compounds screened, about 1,700 (3.3%) were called active. Rule as the data show it: active = survival mostly below about 52% (no sharp cut-off); inactive = mostly above about 56%. The entries come from a sample that favours actives as a whole.

The subject of the assay is Wild type. The experiment in a line: growth inhibition of S. aureus wild type versus tarO mutant, primary screen, teichoic acid synthesis inhibitors, RN4220, OD600 (AID 463173). Particulars: S. aureus RN4220 wild type/DeltatarO growth, OD600, 18 h, stronger effect = lower value, screened at 18.75 µg/mL (by protocol).
For the molecule `Cc1ccccc1Cn1c2ccccc2c2cnn(CC(=O)NC3CCC(C)CC3)c(=O)c21` (stereo not drawn), the survival was 78% (inactive).

As for `CCN(CCCNC(=O)CN1N=C(c2ccc(C)cc2)CCC1=O)c1ccccc1`, the survival was -2% (active).

On to `CCOc1ccc(S(=O)(=O)c2c(C(=O)c3ccc(C)c(C)c3)cnc3ccccc23)cc1`, for which the survival was 80% (inactive).

With `COc1cccc(-c2nc(CS(=O)(=O)CC(=O)NCCc3ccc(OC)cc3OC)c(C)o2)c1`, the survival was 83% (inactive).

As for `Cc1cccc(N2CCN(C(=O)Cn3c(=O)c4cccn4c4ccc(F)cc43)CC2)c1C`, the survival was 85% (inactive).

Take `Cc1ccccc1Cn1c(CN2CCC(C(=O)NCc3ccc(Cl)cc3)CC2)cc2ccccc21`: the survival is 60% (inactive).

As for `COc1ccc(-c2noc(C(C)NC(=O)c3ccco3)n2)cc1` (stereo not drawn), the survival is 107% (inactive).

Take `CCOC(=O)c1ccccc1NC(=O)c1ccco1`: the survival is 121% (inactive).

With `Cc1cc(NC(=O)c2ccc(Cl)c(Cl)c2)ccc1NC(=O)c1ccco1`, the survival was 95% (inactive).

As to `Oc1c(C(Nc2ccccn2)c2ccccc2F)ccc2cccnc12` (stereo not drawn), the survival is 135% (inactive).

As for `COC(=O)c1ccc(Nc2ncnc3c2cnn3C)cc1`, the survival is 81% (inactive).

As to `Cc1ccc2c(c1)-c1c(c(C(=O)NCCc3ccccc3)nn1C)CS2`, the survival is 10% (active).

Turning to `CCCCc1nc2c(nnn2Cc2ccccc2)c(=O)[nH]1`, the survival is 104% (inactive).

For `Cc1oc2ncnc(N3CCCCC3)c2c1C(=O)NCC1CCN(Cc2cccc(F)c2)CC1`, the survival is -6% (active).

`O=C(Nc1ccc(N2CCC(N3CCCCC3)CC2)c(C(=O)O)c1)c1ccccc1`: the survival is 70% (inactive).

For the molecule `CCn1cc(S(=O)(=O)c2cccc(Cl)c2)c(=O)c2cc(F)c(N3CCC(C)CC3)cc21`, the survival is 57% (inactive).

On to `COc1ccccc1OCc1nc(-c2cccc(C)c2)no1`, for which the survival was 0% (active).

Turning to `COc1ccc(CNC(=O)CSc2nc(-c3ccc(OC)cc3)cc(C(F)(F)F)n2)cc1`, the survival was 93% (inactive).

For the molecule `COC(=O)C(NC(=O)CCc1c(C)nc2cc(-c3cccc(F)c3)nn2c1C)C(C)C` (stereo not drawn), the survival was 80% (inactive).

On to `Cc1ccc(-c2nc3cc(Cl)ccc3o2)cc1NC(=O)c1cc2ccccc2o1`, for which the survival was 72% (inactive).

`CC(C)Sc1nc2sc3c(c2c(=O)n1-c1ccccc1)CCCC3`: the survival was -2% (active).

For `CNC(=O)c1c[nH]c2ccc(S(=O)(=O)Nc3cccc(Cl)c3C)cc2c1=O`, the survival is 82% (inactive).

In the case of `CN(C)c1ccc(C(CNS(=O)(=O)c2ccc(F)cc2)N2CCc3ccccc32)cc1` (stereo not drawn), the survival was 0% (active).

As to `COc1cc2ncc3c(-c4ccccc4)nn(CC(=O)NC4CCCCC4)c3c2cc1OC`, the survival was 79% (inactive).

For `CCc1ccccc1NC(=O)Nc1cc(C(=O)NCc2ccc(OC)cc2)ccc1N1CCCC1`, the survival was 128% (inactive).

For the molecule `COCCNC(=O)CSc1nnc(-c2ccc(OC)c(OC)c2)c(-c2ccc(OC)c(OC)c2)n1`, the survival was 68% (inactive).

Consider `CCOc1ccc(NC(=O)NCc2cccn2Cc2ccccc2)cc1`, for which the survival is 64% (inactive).

`O=C(CS(=O)(=O)c1cccc2nsnc12)N1CCN(c2ccccc2F)CC1`: the survival is 94% (inactive).

For `O=C(NCc1ccccc1Cl)c1ccc(CSCc2cccc(F)c2)o1`, the survival was -1% (active).

Take `CCCn1c(SCC(=O)c2ccc3c(c2)OCCO3)nnc1-c1ccco1`: the survival was 100% (inactive).

Turning to `CCc1ccc(/C=C(/C#N)c2nc(-c3ccc(C)cc3)cs2)cc1`, the survival is -2% (active).

As for `Cc1ccc(Cn2c(CNC(=O)c3cccc(C)c3)nc3ccccc32)cc1`, the survival is 107% (inactive).

As to `CSc1cccc(NS(=O)(=O)c2cn(C)c(C)n2)c1`, the survival is 59% (inactive).

Regarding `CCOc1ccc(CNC(=O)Cn2nc(C)c3c(C)n(-c4ccc(C)cc4)nc3c2=O)cc1`, the survival is 78% (inactive).

Regarding `CCCCn1c(C2CC(=O)N(c3ccc(OCC)cc3)C2)nc2ccccc21` (stereo not drawn), the survival is 84% (inactive).

As for `S=c1nc(CNc2ccccc2)[nH][nH]1`, the survival was 95% (inactive).

`CCCCN(C)CC(O)Cn1cc(/C=C/C(=O)c2ccc(OC)c(OC)c2)c2ccccc21` (stereo not drawn): the survival is 87% (inactive).

As for `O=C(Cn1c(=O)nc(-c2ccccc2)c2ccccc21)NCc1ccc(F)cc1`, the survival is 68% (inactive).

`CC(C)CN(CCNC(=O)c1cn(C)c2ccc(S(=O)(=O)N3CCOCC3)cc2c1=O)CC(C)C`: the survival was 82% (inactive).

In the case of `O=C(NCCn1cc(SCc2ccc(C(F)(F)F)cc2)c2ccccc21)c1ccccc1F`, the survival is 35% (inactive).

For the molecule `CCN1CCN(C(c2ccc(F)cc2)c2sc3nc(-c4ccco4)nn3c2O)CC1` (stereo not drawn), the survival is 131% (inactive).

As to `CCc1nc(SCC(=O)O)c(C#N)cc1C`, the survival was 96% (inactive).

For `COc1ccc(OCCn2c(C3CC(=O)N(c4ccc(F)cc4)C3)nc3ccccc32)cc1` (stereo not drawn), the survival is 84% (inactive).

Regarding `CCOC(=O)Cn1c(=O)n(-c2ccccc2OC)c2nc(-c3cccc(F)c3)nc(C(N)=O)c21`, the survival is 57% (inactive).

For the molecule `Cc1ccc(-n2nc3c(=O)n(C(C)C(=O)NCc4ccc(OC(C)C)cc4)nc(C)c3c2C)cc1` (stereo not drawn), the survival is 93% (inactive).

With `CC(C)(C)c1ccc(Cn2c(=N)n(CC(O)c3ccco3)c3ccccc32)cc1` (stereo not drawn), the survival was 53% (active).

With `CCCCN(C)CC(O)Cn1cc(/C=C/C(=O)c2ccc(OCC)cc2)c2ccccc21` (stereo not drawn), the survival is 21% (active).

Consider `Cn1cc(CN(C(=O)Nc2ccc(Cl)c(Cl)c2)C2CCCCC2)c2ccccc21`, for which the survival was 60% (inactive).

For the molecule `Cn1c(=O)oc2cc(S(=O)(=O)N3CCCC(C(=O)NCCc4ccc(Cl)cc4)C3)ccc21` (stereo not drawn), the survival is 90% (inactive).

As for `COc1cccc(CNC(=O)CCn2c(=O)c3cccn3c3cccnc32)c1`, the survival was 87% (inactive).

Take `Cc1ccc(CN2C(=O)C(O)(CC(=O)c3ccc(C)cc3)c3ccccc32)cc1` (stereo not drawn): the survival was 66% (inactive).

Turning to `COc1ccc(-c2cc(OC(=O)c3cccc(Cl)c3)c3c(C)oc(C)c3c(=O)c2)cc1OC`, the survival was 76% (inactive).

Regarding `Cc1cccc(NC(=O)Cn2c(=O)oc3cc(S(=O)(=O)NCc4ccccc4)ccc32)c1`, the survival was 92% (inactive).

(Values after PubChem BioAssay AID463173 (ICCB-Longwood Screening Facility, Harvard Medical School, 2010).)
